This passage reports growth results from PubChem BioAssay (NCI).

This is part of a sample that, as a whole, favours compounds with a hit. Of some 83,000 tested, about 20% had one in any assay.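 Each cell line was grown in a 96-well plate and treated with one concentration of compound for 48 hours. Values below 10 were considered active.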 Active and inactive are the calls of the source.

For one test, the system named is NCI-H23 lung. The test is described as follows: NCI-60 one-dose screen, 48 h (100 = growth as untreated, 0 = no growth, -100 = all killed). As to conditions: 10 µM unless noted.
On to `COc1cc(C(=O)/C=C/c2c(-c3ccc(F)cc3)nc3sccn23)cc(OC)c1OC`, for which the growth was 56.5% (inactive).
In the case of `Nc1nc(N)c2c(n1)NC(c1ccc(F)cc1)C1CCc3ccccc3C1=N2` (centres undefined), the growth was 51.1% (inactive).
Turning to `COc1ccc(-c2cc(-c3ccc(Cl)cc3)nc(NCCCCNc3ccnc4cc(Cl)ccc34)n2)cc1`, the growth was 86.4% (inactive).
Same read-out and setting: with `Cc1cc(C)nc(SCC(=O)Nc2cccc(N=Cc3ccccc3O)c2)n1` the figure was 98% (inactive).
For `O=C(Nc1ccc(Nc2ccncc2)cc1)c1ccc([N+](=O)[O-])cc1`, the growth was 81% (inactive).
As for `O=C1COCCN1c1ccc(NCc2cn(Cc3cccc4ccccc34)c3ccccc23)cc1`, the growth is 84% (inactive).
`O=C1/C(=C\c2cccn2Cc2ccccc2)c2ccccc2N1c1c(Cl)cccc1Cl`: the growth was 68.7% (inactive).
The same measure, in the same setting: the figure for `CCCCCN(CCCCC)CCCCCCCCN1CCCc2ccccc21` is 76% (inactive); for `CC(C)CSc1ncnc2nc[nH]c12` it is 94.7% (inactive).
Turning to `CCN(CC)CCCC(C)Nc1ccnc2cc(Cl)c(SCc3ccccc3)cc12` (centres undefined), the growth is -17.1% (active).
The same measure, in the same setting: with `O=C(Nc1ccc(C(=O)/C=C/c2ccc(N3CCOCC3)cc2)cc1)Nc1ccc([N+](=O)[O-])cc1` the figure was 83.4% (inactive); with `Cc1ccc(-c2cn(C/C=C3\C=CN(S(=O)(=O)c4ccccc4)CC3)nn2)cc1`, 96.1% (inactive); with `CCOc1ccc2sc(NS(=O)(=O)c3ccc(N)cc3)nc2c1`, 104% (inactive).
Still for that read-out and setting: the figure for `O=C(NCCCNC(=O)OCc1ccc2c(Br)cc(Br)c(O)c2n1)OCc1ccc2c(Br)cc(Br)c(O)c2n1` is -46.3% (active).
`C=CCc1nc2ccccc2s1`: the growth was 95.7% (inactive).
Consider `CCN(CC)CCCNCc1cc(-c2ccccc2)nc2ccccc12`, for which the growth is 36% (inactive).
Turning to `C=C(C)[C@@H]1CC[C@]2(C(N)=O)CC[C@]3(C)[C@H](CC[C@@H]4[C@@]5(C)C/C(=C/c6cccnc6)C(=O)C(C)(C)[C@@H]5CC[C@]43C)[C@@H]12`, the growth is 18.9% [100 µM] (inactive).
As for `COC(=O)C(=Cc1ccccc1[N+](=O)[O-])C(=O)OC`, the growth is 38.8% (inactive).
Regarding `CCOC(CNC(=O)c1cccc([N+](=O)[O-])c1)OCC`, the growth is 85.7% (inactive).
On to `Cc1ccc(-c2cc(O)c(-c3ccc(C)cc3C)cc2O)c(C)c1`, for which the growth is 76.7% (inactive).
On the same count and under the same terms, the figure for `Fc1cc2[nH]ncc2c2c3c(c(-c4cn[nH]c4)nc12)CCCC3` is -14.5% (active).
On the same count and under the same terms, with `O=C(CCN1CCCCC1)c1ccc(Cl)cc1` the figure was 110% (inactive); with `CCOC(=O)C1=C(C(=O)c2ccc(Br)cc2)C(c2ccc(Br)cc2)NC(=S)N1` (centres undefined), 98% (inactive); with `Cn1cc(-c2noc(-c3cn(C)c4ncc(F)cc34)n2)c2cc(Cl)ccc21`, 81.3% (inactive).
As for `O=[N+]([O-])c1cc([N+](=O)[O-])c(NN=C(c2ccc(O)cc2)c2ccc(O)cc2)cc1Cl`, the growth was -72.9% (active).
`NNC(=O)c1ccc(C(=O)NN)cc1`: the growth is 101% (inactive).
As for `CN(C)CCOc1ccc(/C(=C(/CCCl)c2ccccc2)c2ccccc2)cc1`, the growth is 28.5% (inactive).
For the molecule `CC(=O)Nc1ccc2nc3ccc(NC(C)=O)cc3[n+](-c3ccccc3)c2c1`, the growth was 104% (inactive).
With `COc1ccc(/C=C(/C(=O)c2ccc(Cl)cc2)C(=O)C(F)(F)F)cc1`, the growth is 91.4% (inactive).
Consider `COc1cc2c(c(OC)c1)C1c3cc(OC)ccc3NC(=O)N1CC2` (centres undefined), for which the growth was 92.9% (inactive).
The same measure, in the same setting: the figure for `COc1ccc(C=C2c3ccccc3-c3ccccc32)cc1` is 67.6% (inactive).
As for `O=S(=O)(c1ccc(N/N=C\c2ccccc2Cl)cc1)c1ccc(N/N=C/c2ccccc2Cl)cc1`, the growth was 86.8% (inactive).
Same read-out and setting: with `CSc1nc(N)c(N=Nc2ccc(S(=O)(=O)Nc3nnc(C)s3)cc2)c(=O)[nH]1` the figure was 107% (inactive).
For the molecule `C=C(C)[C@@H]1CC[C@]2(C)[C@H](CC=C3[C@@H]4[C@@H](C)[C@H](C)CC[C@]4(C(N)=O)CC[C@]32C)[C@@]1(C)CCC#N`, the growth is 6.47% [100 µM] (active).
Same read-out and setting: with `CCOC(=O)CC(c1ccccc1)C(C#N)c1ccccc1` (centres undefined) the figure was 102% (inactive); with `Clc1ccc(/C=N/Nc2nc3ccccc3s2)c(Cl)c1`, 90.4% (inactive).
Consider `CC1(C)CC[C@]2(C(=O)O)CC[C@]3(C)[C@H](CC[C@@H]4[C@@]5(C)CCC(=O)C(C)(C)[C@@H]5CC[C@]43C)[C@H]2[C@H]1OC(=O)C(F)(F)F`, for which the growth was -62.4% [100 µM] (active).

A further test deals with NCI-H226 lung. The description is as above. As to conditions: 10 µM unless noted.
With `COc1cc(C(=O)/C=C/c2c(-c3ccc(F)cc3)nc3sccn23)cc(OC)c1OC`, the growth was 76.1% (inactive).
Regarding `Nc1nc(N)c2c(n1)NC(c1ccc(F)cc1)C1CCc3ccccc3C1=N2` (centres undefined), the growth was 53.1% (inactive).
The same measure, in the same setting: with `COc1ccc(-c2cc(-c3ccc(Cl)cc3)nc(NCCCCNc3ccnc4cc(Cl)ccc34)n2)cc1` the figure was 75% (inactive); with `Cc1cc(C)nc(SCC(=O)Nc2cccc(N=Cc3ccccc3O)c2)n1`, 93.8% (inactive); with `O=C(Nc1ccc(Nc2ccncc2)cc1)c1ccc([N+](=O)[O-])cc1`, 91.1% (inactive).
In the case of `O=C1COCCN1c1ccc(NCc2cn(Cc3cccc4ccccc34)c3ccccc23)cc1`, the growth is 5.06% (active).
The same measure, in the same setting: the figure for `O=C1/C(=C\c2cccn2Cc2ccccc2)c2ccccc2N1c1c(Cl)cccc1Cl` is 53.1% (inactive).
As to `CCCCCN(CCCCC)CCCCCCCCN1CCCc2ccccc21`, the growth is 97.6% (inactive).
In the case of `CC(C)CSc1ncnc2nc[nH]c12`, the growth is 85.2% (inactive).
As to `CCN(CC)CCCC(C)Nc1ccnc2cc(Cl)c(SCc3ccccc3)cc12` (centres undefined), the growth is 24.2% (inactive).
Still for that read-out and setting: with `O=C(Nc1ccc(C(=O)/C=C/c2ccc(N3CCOCC3)cc2)cc1)Nc1ccc([N+](=O)[O-])cc1` the figure was 45% (inactive).
On the same count and under the same terms, with `Cc1ccc(-c2cn(C/C=C3\C=CN(S(=O)(=O)c4ccccc4)CC3)nn2)cc1` the figure was 99.5% (inactive); with `CCOc1ccc2sc(NS(=O)(=O)c3ccc(N)cc3)nc2c1`, 94.7% (inactive); with `O=C(NCCCNC(=O)OCc1ccc2c(Br)cc(Br)c(O)c2n1)OCc1ccc2c(Br)cc(Br)c(O)c2n1`, 2.3% (active).
Same read-out and setting: with `C=CCc1nc2ccccc2s1` the figure was 101% (inactive); with `CCN(CC)CCCNCc1cc(-c2ccccc2)nc2ccccc12`, 86.5% (inactive).
As for `C=C(C)[C@@H]1CC[C@]2(C(N)=O)CC[C@]3(C)[C@H](CC[C@@H]4[C@@]5(C)C/C(=C/c6cccnc6)C(=O)C(C)(C)[C@@H]5CC[C@]43C)[C@@H]12`, the growth is 9.08% [100 µM] (active).
In the case of `COC(=O)C(=Cc1ccccc1[N+](=O)[O-])C(=O)OC`, the growth was 97.6% (inactive).
Turning to `CCOC(CNC(=O)c1cccc([N+](=O)[O-])c1)OCC`, the growth is 89.8% (inactive).
`Cc1ccc(-c2cc(O)c(-c3ccc(C)cc3C)cc2O)c(C)c1`: the growth is 62.9% (inactive).
On to `Fc1cc2[nH]ncc2c2c3c(c(-c4cn[nH]c4)nc12)CCCC3`, for which the growth is 1.53% (active).
The same measure, in the same setting: the figure for `O=C(CCN1CCCCC1)c1ccc(Cl)cc1` is 94.6% (inactive); for `CCOC(=O)C1=C(C(=O)c2ccc(Br)cc2)C(c2ccc(Br)cc2)NC(=S)N1` (centres undefined) it is 94.9% (inactive).
Same read-out and setting: with `Cn1cc(-c2noc(-c3cn(C)c4ncc(F)cc34)n2)c2cc(Cl)ccc21` the figure was 95.7% (inactive); with `O=[N+]([O-])c1cc([N+](=O)[O-])c(NN=C(c2ccc(O)cc2)c2ccc(O)cc2)cc1Cl`, -28% (active); with `NNC(=O)c1ccc(C(=O)NN)cc1`, 97.6% (inactive).
On the same count and under the same terms, the figure for `CN(C)CCOc1ccc(/C(=C(/CCCl)c2ccccc2)c2ccccc2)cc1` is 59.1% (inactive).
As to `CC(=O)Nc1ccc2nc3ccc(NC(C)=O)cc3[n+](-c3ccccc3)c2c1`, the growth is 127% (inactive).
On the same count and under the same terms, the figure for `COc1ccc(/C=C(/C(=O)c2ccc(Cl)cc2)C(=O)C(F)(F)F)cc1` is 99.9% (inactive); for `COc1cc2c(c(OC)c1)C1c3cc(OC)ccc3NC(=O)N1CC2` (centres undefined) it is 99.3% (inactive).
On the same count and under the same terms, with `COc1ccc(C=C2c3ccccc3-c3ccccc32)cc1` the figure was 68.6% (inactive); with `O=S(=O)(c1ccc(N/N=C\c2ccccc2Cl)cc1)c1ccc(N/N=C/c2ccccc2Cl)cc1`, 74.9% (inactive).
Regarding `CSc1nc(N)c(N=Nc2ccc(S(=O)(=O)Nc3nnc(C)s3)cc2)c(=O)[nH]1`, the growth was 100% (inactive).
Same read-out and setting: the figure for `C=C(C)[C@@H]1CC[C@]2(C)[C@H](CC=C3[C@@H]4[C@@H](C)[C@H](C)CC[C@]4(C(N)=O)CC[C@]32C)[C@@]1(C)CCC#N` is -22.2% [100 µM] (active).
Same read-out and setting: the figure for `CCOC(=O)CC(c1ccccc1)C(C#N)c1ccccc1` (centres undefined) is 95.4% (inactive); for `Clc1ccc(/C=N/Nc2nc3ccccc3s2)c(Cl)c1` it is 100% (inactive); for `CC1(C)CC[C@]2(C(=O)O)CC[C@]3(C)[C@H](CC[C@@H]4[C@@]5(C)CCC(=O)C(C)(C)[C@@H]5CC[C@]43C)[C@H]2[C@H]1OC(=O)C(F)(F)F` it is -51.2% [100 µM] (active).
